What all share (assay): NCI-60 one-dose screen, 48 h (100 = growth as untreated, 0 = no growth, -100 = all killed)
In one assay the test system is NCI-H226 lung. The note with it: 10 µM.
The test system of a further assay is NCI-H322M lung. Particulars: 10 µM.
The test system of the next assay is HOP-62 NSCLC. Particulars: 10 µM.
In another assay the test system is NCI-H460 lung. The note with it: 10 µM.
Another assay deals with A549/ATCC NSCLC. The note with it: 10 µM.
For a further assay, the system named is COLO 205 colon. The note with it: 10 µM.
The next assay has as its system DU-145 prostate. Particulars: 10 µM.
Another assay has as its system SF-268 CNS. Particulars: 10 µM.
The next assay relates to SF-295 CNS. The note with it: 10 µM.
Another assay relates to SF-539 CNS. The note with it: 10 µM.
For a further assay, the system named is HCT-15 colon. Particulars: 10 µM.
Another assay concerns HT29 colon. The note with it: 10 µM.
Another assay deals with SNB-75 CNS. The note with it: 10 µM.
Another assay concerns SNB-19 CNS. Particulars: 10 µM.
The test system of a further assay is U251 CNS. Particulars: 10 µM.
For the next assay, the system named is PC-3 prostate. Particulars: 10 µM.
In another assay the test system is EKVX NSCLC. Particulars: 10 µM.
The test system of another assay is UO-31 renal. The note with it: 10 µM.
The next assay has as its system ACHN renal. The note with it: 10 µM.
A further assay relates to HL-60(TB) leukemia. The note with it: 10 µM unless noted.

Molecules are shown by their SMILES. Values joined by “and” are separate entries in the source; they are usually repeats but may differ in a detail not shown here. Equal entries are not always repeated. This is part of a sample that, as a whole, favours compounds with a hit. Of some 83,000 tested, about 20% had one in any assay.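 Plates (96-well) were seeded with cells, treated with compound at one concentration, and incubated for 48 hours before percent growth was determined.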 Active and inactive are the calls of the source. How the source made its calls: active means growth percent below 10; inactive means the rest.

The results in this text go back to PubChem BioAssay (NCI).

As for `CC1=C2C(=C[C@@](C)(COC(=O)c3ccc(S(=O)(=O)F)cc3)[C@@H]2O)C(=O)[C@](C)(O)C12CC2`, the growth in the assay on NCI-H226 lung is -24.4% (active); in the assay with NCI-H322M lung, -5.82% (active); in the assay with HOP-62 NSCLC, -17.7% (active); in the assay on NCI-H460 lung it was -33.3% (active); in the assay on A549/ATCC NSCLC, -11% (active); with COLO 205 colon, -58.5% (active). The growth is -20.4% (active) in the assay with DU-145 prostate; -12% (active) in the assay on SF-268 CNS; -5.19% (active) with SF-295 CNS; -67.8% (active) with SF-539 CNS; -20.2% (active) in the assay on HCT-15 colon; -17.9% (active) in the assay with HT29 colon. For the same compound, the growth with SNB-75 CNS was -51.6% (active); in the assay on SNB-19 CNS, 3.51% (active); in the assay with U251 CNS, 1.04% (active); in the assay with PC-3 prostate it was -3.96% (active); in the assay on EKVX NSCLC, -4.53% (active); in the assay with UO-31 renal, -21.4% (active). The growth in the assay on ACHN renal was 0.0222% (active).
Take `C/C=C/CC(C)C(O)[C@H](NC(=O)[C@@H]1CCCN1C(=O)C(C)(C)NC(=O)CCCCCCCCC)C(=O)N[C@@](C)(CC)C(=O)N[C@@H](CCC(N)=O)C(=O)N[C@H](CCC(N)=O)C(=O)NC(C)(C)C(=O)NC(C)(C)C(=O)N[C@@H](CCC(N)=O)C(=O)N[C@H](CC(C)C)C(=O)N[C@H](CO)CC(C)C` (stereo partly drawn): the growth was -0.538% (active) and 75.5% (inactive) in the assay on NCI-H226 lung; 31% (inactive) and 67.6% (inactive) in the assay with NCI-H322M lung; -12.3% (active) and 28.3% (inactive) in the assay on HOP-62 NSCLC; -56.6% (active) and 12.7% (inactive) in the assay with NCI-H460 lung; 78.8% (inactive) and 99.8% (inactive) with A549/ATCC NSCLC; -10.4% (active) and 50.9% (inactive) with COLO 205 colon. Further, the growth in the assay with DU-145 prostate is -94.5% (active) and -42.1% (active); in the assay on SF-268 CNS it was -77% (active) and 4.8% (active); in the assay with SF-295 CNS it was -64.6% (active) and -30.2% (active); in the assay on SF-539 CNS, -69.3% (active) and 12% (inactive); in the assay with HCT-15 colon it was 38% (inactive) and 89.3% (inactive); in the assay on HT29 colon it was 58.1% (inactive) and 90.2% (inactive). Also, the growth in the assay with SNB-75 CNS was -55.9% (active) and -38.8% (active); with SNB-19 CNS, -28.9% (active) and 35.2% (inactive); with U251 CNS, -89.3% (active) and 13.7% (inactive); in the assay with PC-3 prostate, 21.4% (inactive) and 32.4% (inactive); in the assay with EKVX NSCLC it was 0.155% (active) and 23% (inactive); in the assay with UO-31 renal it was 39.1% (inactive) and 62.6% (inactive). In addition, the growth in the assay on ACHN renal is 40.3% (inactive) and 68.4% (inactive); in the assay on HL-60(TB) leukemia it was 1.3% (active) and 79.5% (inactive).
Turning to `COc1cc2c(O[C@@H]3OC[C@H](OC(C)=O)[C@H](OC(C)=O)[C@H]3O)c3c(c(-c4ccc5c(c4)OCO5)c2cc1OC)C(=O)OC3`, the growth is 2.53% (active) with NCI-H226 lung; 61.5% (inactive) in the assay on NCI-H322M lung; 36.9% (inactive) in the assay on HOP-62 NSCLC; 10.7% (inactive) in the assay on NCI-H460 lung; 12.4% (inactive) in the assay with A549/ATCC NSCLC; 5.65% (active) in the assay with COLO 205 colon. The growth is 43% (inactive) in the assay with DU-145 prostate; 42.4% (inactive) with SF-268 CNS; -43% (active) with SF-295 CNS; 25.6% (inactive) in the assay with SF-539 CNS; 1.41% (active) with HCT-15 colon; 9% (active) in the assay with HT29 colon. Further, the growth in the assay on SNB-75 CNS was 6.09% (active); in the assay on SNB-19 CNS, 58.7% (inactive); in the assay on U251 CNS, 28.5% (inactive); with PC-3 prostate it was 26.5% (inactive); in the assay with EKVX NSCLC, 39.5% (inactive); in the assay with UO-31 renal, 50% (inactive). Moreover, the growth in the assay with ACHN renal is 29% (inactive); in the assay with HL-60(TB) leukemia, 26% (inactive).
Regarding `CC(C)=CCc1c2c(c(O)c3c1O[C@]14C(=C[C@@H]5C[C@H]1C(C)(C)O[C@@]4(C/C=C(/C)C(=O)O)C5=O)C3=O)C=CC(C)(C)O2`, the growth was -2.64% (active) in the assay on NCI-H226 lung; -84.9% (active) in the assay on NCI-H322M lung; -71.1% (active) in the assay with HOP-62 NSCLC; -67.4% (active) in the assay on NCI-H460 lung; -43.9% (active) with A549/ATCC NSCLC; -79.8% (active) in the assay on COLO 205 colon. The growth in the assay on DU-145 prostate was -100% (active); in the assay on SF-268 CNS, -75.1% (active); in the assay with SF-295 CNS it was -64.5% (active); in the assay with SF-539 CNS it was -38.9% (active); in the assay with HCT-15 colon, -72.5% (active); in the assay with HT29 colon, -86.7% (active). The growth was -62.3% (active) with SNB-75 CNS; -50.9% (active) in the assay with SNB-19 CNS; -87.7% (active) in the assay on U251 CNS; -37.8% (active) in the assay with PC-3 prostate; -62.3% (active) in the assay with EKVX NSCLC; -76% (active) with UO-31 renal. The growth with ACHN renal is -82.6% (active).
For `COc1cc2c(O[C@@H]3OC[C@H](O)[C@H](O)[C@H]3O)c3c(c(-c4ccc5c(c4)OCO5)c2cc1OC)C(=O)OC3`, the growth in the assay with NCI-H226 lung was 80.7% (inactive); in the assay on NCI-H322M lung it was 82% (inactive); with HOP-62 NSCLC, 59.1% (inactive); with NCI-H460 lung, 71.9% (inactive); in the assay on A549/ATCC NSCLC, 91% (inactive); in the assay with COLO 205 colon, 11.6% (inactive). Besides, the growth in the assay with DU-145 prostate was 53.2% (inactive); in the assay with SF-268 CNS it was 66.7% (inactive); in the assay on SF-295 CNS it was 40.5% (inactive); in the assay on SF-539 CNS, 53.6% (inactive); with HCT-15 colon, 70.3% (inactive); in the assay with HT29 colon, 38.6% (inactive). The growth in the assay on SNB-75 CNS is 18% (inactive); in the assay on SNB-19 CNS, 97% (inactive); with U251 CNS it was 54.8% (inactive); in the assay with PC-3 prostate, 67.1% (inactive); in the assay on EKVX NSCLC, 70% (inactive); in the assay with UO-31 renal, 82.2% (inactive). Also, the growth in the assay with ACHN renal is 67.6% (inactive); in the assay on HL-60(TB) leukemia, 32.6% (inactive).
As for `C/C=C\C(=O)O[C@@H]1CC2O[C@@H]3C=C(C)C(=O)C[C@]3(C)[C@]1(C)[C@]21CO1`, the growth was -20.5% (active) with NCI-H226 lung; -11% (active) in the assay on NCI-H322M lung; -32.6% (active) with HOP-62 NSCLC; 0.808% (active) in the assay with NCI-H460 lung; -5.19% (active) in the assay on A549/ATCC NSCLC; -55.3% (active) in the assay with COLO 205 colon. Also, the growth in the assay on DU-145 prostate is -15.1% (active); in the assay with SF-268 CNS, 0.463% (active); with SF-295 CNS, -18.2% (active); in the assay with SF-539 CNS it was -31.9% (active); in the assay with HCT-15 colon, -5% (active); in the assay on HT29 colon, -33.4% (active). Moreover, the growth in the assay on SNB-75 CNS is -14.8% (active); in the assay on SNB-19 CNS, -10.5% (active); in the assay with U251 CNS, -11% (active); in the assay with PC-3 prostate, -2.85% (active); in the assay with EKVX NSCLC, -2.36% (active); in the assay on UO-31 renal it was -12.4% (active). For the same compound, the figures for the growth in the assay with ACHN renal and in the assay with HL-60(TB) leukemia were -28.6% (active) and -47.3% (active), respectively.
